Assay outcomes as filed in PubChem.
This is a sample that favours compounds with a hit; in the whole collection about 19% have one here.
HT1080 IDH1KD tx – qHTS for induction of synthetic lethality in tumor cells producing 2HG: qHTS for the HT-1080-IDH1KD cell line. HT-1080 IDH1 knockdown viability, ATP luminescence, 48 h. 360,000 compounds, 2% hits. Potency, µM (highest dose often 46.1 µM), for inactives: top-dose activity, negative = toxicity, actives largely listed as cytotoxic;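 further: potency means the concentration at half of the fitted maximal effect; 0% = DMSO wells and -100% = cell-free medium wells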
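Viability of IDH1-knockdown HT-1080 fibrosarcoma cells was assessed by CellTiter-Glo after 48 h at 37 °C with titrated compound; concentration-effect curves were classified by fit quality and response size.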
IL1B secr inh – qHTS for Inhibitors of Inflammasome Signaling: IL-1-beta AlphaLISA Primary Screen; THP-1 LPS/ATP IL-1B secretion, AlphaLISA, 16 h; hits give low values; 360,000 compounds, 4.7% hits; activity change, % at 57.5 µM; in the data active means activity change below about -50%; inconclusive means mostly about -30% to -49%
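THP-1 cells pretreated 1 hr with compounds (up to 57.5 uM final), then stimulated with LPS (250 ng/mL final) plus ATP (1.25 mM final); secreted IL-1B measured by AlphaLISA after 16 hr, decreased signal indicating inhibition.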
ELG1 repair inh – qHTS screen for small molecules that inhibit ELG1-dependent DNA repair in human embryonic kidney (HEK293T) cells expressing luciferase-tagged ELG1 | HEK293T ELG1-luciferase reporter, luminescence, 16 h; DNA damage induced by 5-fluorouridine | Potency, µM (top dose mostly 46.1 µM), without a hit: at the highest dose activity change, negative = inhibition, hits mostly inhibitors | 330,000 compounds, 2.3% hits | AID 504467, 2011; further: potency means the concentration at half of the fitted maximal effect; nearly all actives have a fitted effect of over 55% in size
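Overnight (16 hr) co-exposure of 2,000 cells/well to 5-fluorouridine and compound at 37 °C preceded detection. Luciferase was quantified via ONE-Glo luminescence; loss of signal denotes inhibition.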
DT40 TDP1 CPT – qHTS for Inhibitors of human tyrosyl-DNA phosphodiesterase 1 (TDP1): qHTS in cells in presence of CPT; 420,000 compounds, 12% hits; Potency, µM (top dose mostly 46.2 µM), without a hit: top-dose activity change, negative = growth inhibition, hits mostly inhibitors; chicken DT40 Tdp1-/-;hTDP1 cells + 20 nM CPT, ATP luminescence, 48 h; AID 686979, 2013; further: potency means the concentration at half of the fitted maximal effect; nearly all actives have a fitted effect of over 55% in size
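Chicken DT40 Tdp1-/- cells complemented with human TDP1, 400 cells/well, exposed to compounds plus 20 nM camptothecin for at least 48 h at 37 C; viability read as ATP content by CellTiter-Glo luminescence.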
DT40 TDP1 no CPT – qHTS for Inhibitors of human tyrosyl-DNA phosphodiesterase 1 (TDP1): qHTS in cells in absence of CPT | Potency, µM (titrated, usually from 46.2 µM), without a hit: at the highest dose activity change, negative = growth inhibition, hits mostly inhibitors | 420,000 compounds, 15% hits | DT40 Tdp1-/- hTDP1 cells, no CPT, ATP luminescence, 48 h | AID 686978, 2013; further: potency means the concentration at half of the fitted maximal effect; nearly all actives have a fitted effect of over 55% in size
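Chicken DT40 Tdp1-/- cells stably complemented with human TDP1 were seeded at 400 cells/well with DMSO in place of 20 nM camptothecin. After compound pinning, cells grew at least 48 hr at 37 °C; viability read by CellTiter-Glo luminescence.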
HT1080NT lethal – qHTS for induction of synthetic lethality in tumor cells producing 2HG: qHTS for the HT-1080-NT fibrosarcoma cell line; Potency, µM (doses to about 46.1 µM), for the others: at the top dose activity, negative = less viability, actives largely listed as cytotoxic; AID 686970, 2013; 360,000 compounds, 1.6% hits; HT-1080-NT fibrosarcoma viability, CellTiter-Glo ATP luminescence, 48 h;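 further: NT is the 2HG producing partner of a matched IDH1 knockdown line; potency means the concentration at half of the fitted maximal effect; 0% = DMSO-treated cells and -100% = media-only wells without cells; nearly all actives have a fitted effect of over 55% in size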
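Viability by CellTiter-Glo luminescence after 48 h compound exposure at 37C of HT-1080-NT cells (750/well, RPMI, 5% FBS). % activity scaled between DMSO wells and medium-only wells, then curve-fitted and categorized by curve class.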
* marks the source's active call; other numbers are inactive results; [ ] = another dose, or the depositor's remark. Unless noted, the call rests on the fitted dose curve; in most records, active means well fitted curve in the direction sought with a large enough effect; inconclusive means small, poorly fitted or top-dose-only effect, or another doubt; inactive means no such curve, though single readings can be large; an effect the other way counts as inactive or inconclusive. Unless noted, on the % scale 0 is the no-effect control and ±100 the full control effect.

For O=C(Nc1cccc(S(=O)(=O)N2CCOCC2)c1)c1cc([N+](=O)[O-])ccc1N1CCOCC1 the results were HT1080 IDH1KD tx 0%, IL1B secr inh 5, ELG1 repair inh 0%, DT40 TDP1 CPT -5%, DT40 TDP1 no CPT -8% and HT1080NT lethal 0%.
Screening CCOC(=O)C1(CCOc2ccccc2)CCN(Cc2ccc(O)c(OCC)c2)CC1 returned HT1080 IDH1KD tx inconclusive, IL1B secr inh -89*, ELG1 repair inh inconclusive, DT40 TDP1 CPT -41%, DT40 TDP1 no CPT inconclusive and HT1080NT lethal inconclusive.
CCOc1ccc(C(=O)OCc2cc(=O)n3nc(C(C)C)sc3n2)cc1 was read as DT40 TDP1 CPT -12% and DT40 TDP1 no CPT -8%.
Screening COCc1c(C(=O)N/N=C\c2cccs2)nnn1-c1nonc1N returned HT1080 IDH1KD tx -7%, IL1B secr inh -68*, ELG1 repair inh 3%, DT40 TDP1 CPT 9%, DT40 TDP1 no CPT -18% and HT1080NT lethal -4%.
COc1ccc(Nc2cc(C(=O)NCCCN(C)Cc3ccccc3)c3ccccc3n2)c(OC)c1 was read as DT40 TDP1 CPT 15µM* and DT40 TDP1 no CPT 13µM*.
For CC(C)Oc1ccc(CNC(=O)Nc2ccc3c(c2)N(C)C(=O)c2ccccc2S3)cc1 the results were DT40 TDP1 CPT inconclusive and DT40 TDP1 no CPT 23µM*.
Screening O=C(CN1C(=O)/C(=C/c2ccc(C(F)(F)F)cc2)Sc2ccccc21)NCCCN1CCOCC1 returned HT1080 IDH1KD tx inconclusive, IL1B secr inh inconclusive, ELG1 repair inh inconclusive, DT40 TDP1 CPT 26µM*, DT40 TDP1 no CPT inconclusive and HT1080NT lethal inconclusive.
COCCn1c(NCc2ccco2)nc2c1c(=O)[nH]c(=O)n2C was read as HT1080 IDH1KD tx 3%, IL1B secr inh 22, ELG1 repair inh inconclusive, DT40 TDP1 CPT -4%, DT40 TDP1 no CPT -10% and HT1080NT lethal 14%.
Cc1cc(C)nc(NN=CC2=C(N3CCOCC3)/C(=C/c3ccc(Cl)cc3)CC2)n1 was read as HT1080 IDH1KD tx -18%, IL1B secr inh -27, DT40 TDP1 CPT 12µM*, DT40 TDP1 no CPT 8.2µM* and HT1080NT lethal inconclusive.
For CC(NC(=O)Cn1ccsc1=N)C12CC3CC(CC(C3)C1)C2 (configuration not stated) the results were HT1080 IDH1KD tx -22%, IL1B secr inh -59*, ELG1 repair inh -1%, DT40 TDP1 CPT 16µM*, DT40 TDP1 no CPT 23µM* and HT1080NT lethal inconclusive.
`CCc1nc(C)cn1S(=O)(=O)c1cc(C)c(OC)c(C)c1C` gave HT1080 IDH1KD tx inconclusive, IL1B secr inh -4, ELG1 repair inh inconclusive, DT40 TDP1 CPT 8.2µM*, DT40 TDP1 no CPT 10µM* and HT1080NT lethal inconclusive.
For CCC1CN(C(=O)NCc2ccc(F)cc2)c2ccccc2O1 (configuration not stated) the results were HT1080 IDH1KD tx 8%, IL1B secr inh -21, ELG1 repair inh -8%, DT40 TDP1 CPT inconclusive, DT40 TDP1 no CPT inconclusive and HT1080NT lethal 0%.
For Cc1c(NC(=O)COc2cccc(Br)c2)c(=O)n(-c2ccccc2)n1C the results were HT1080 IDH1KD tx -3%, IL1B secr inh 0, ELG1 repair inh 0%, DT40 TDP1 CPT 1%, DT40 TDP1 no CPT -4% and HT1080NT lethal -1%.
COc1ccc(Cc2noc(CN3CCN(Cc4cccc(Cl)c4)CC3)n2)cc1OC was read as HT1080 IDH1KD tx -12%, IL1B secr inh -5, ELG1 repair inh 23µM*, DT40 TDP1 CPT inconclusive, DT40 TDP1 no CPT 10µM* and HT1080NT lethal 4%.
Screening CCNC(=S)N/N=C/c1cc(Br)cc(Br)c1OC returned HT1080 IDH1KD tx 4µM*, IL1B secr inh 0, ELG1 repair inh -9%, DT40 TDP1 CPT 5.2µM*, DT40 TDP1 no CPT 6.5µM* and HT1080NT lethal 4.5µM*.
For CCOC(=O)c1c(NC(=O)C(=O)N/N=C/c2ccc(O)c(OC)c2)sc2c1CCCCC2 the results were HT1080 IDH1KD tx 3%, IL1B secr inh -27, ELG1 repair inh 15µM*, DT40 TDP1 CPT inconclusive, DT40 TDP1 no CPT 23µM* and HT1080NT lethal -19%.
`COc1ccccc1N(CC(=O)Nc1ccc2c(c1)OCO2)S(=O)(=O)c1ccc(C)cc1` gave DT40 TDP1 CPT 23µM* and DT40 TDP1 no CPT 8.2µM*.
CC1CCCCN1c1cc2c(cc1F)c(=O)c(S(=O)(=O)c1ccccc1)cn2Cc1ccccc1 (configuration not stated) was read as DT40 TDP1 CPT 8.2µM* and DT40 TDP1 no CPT 8.2µM*.
For Cc1noc(C)c1-c1cncnc1NCc1cccnc1 the results were DT40 TDP1 CPT 2% and DT40 TDP1 no CPT 2%.
For COc1cccc(N(C(=O)CCl)C(C(=O)NCCc2ccccc2)c2cccs2)c1 (configuration not stated) the results were HT1080 IDH1KD tx 1.3µM*, IL1B secr inh inconclusive, ELG1 repair inh 16µM*, DT40 TDP1 CPT 4.1µM*, DT40 TDP1 no CPT 4.6µM* and HT1080NT lethal 1.6µM*.
For COc1ccccc1NC(=O)Nc1nn(C)c2cccc(N(C)C)c12 the results were HT1080 IDH1KD tx -14%, IL1B secr inh inconclusive, ELG1 repair inh inconclusive, DT40 TDP1 CPT 15µM*, DT40 TDP1 no CPT 16µM* and HT1080NT lethal -15%.
